Results: the supplement of paper PMC10849652
About 7,900 targets were measured; listed, in parts, are those with a hit and a random draw of the rest. About 0.6% of all pairs of compound and target were hits. Values without a mark were called inactive.

What was measured:
Assay in all cases: log2 fold change, soluble protein after heating vs DMSO (PISA); higher = thermal stabilisation; K562 cells, 10 uM, 30 min; active = over 0.2 and 3.5 SD of the protein, either way, in both replicates (recomputed)
[1] = compound: CC1=C(C=C(C=C1)NC(=O)C2=CC(=CC=C2)C(C)(C)C#N)NC3=CC4=C(C=C3)N=CN(C4=O)C
How it was run: (§1)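 K562 cells at 2×10^6 cells/mL were treated for 30 min with 10 μM compound, and aliquots were heated for 3 min over 48°C-58°C before pooling. Extraction used PBS with 0.5% NP-40 at 4°C, and soluble protein was the supernatant after 21,000xg for 90 min, measured by TMTpro 16plex LC-MS/MS with channel sums equalised. Thermal stability values, relative to control samples and from duplicates, are log2 fold changes.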

[2] = compound: CC1=C(C=C(C=C1)NC(=O)C2=CC(=CC=C2)N(C)C)NC(=O)C3=CC=C(C=C3)O
How it was run: as §1

[3] = compound: CC1=CC=C(C=C1)SC2=C3C=C(SC3=CN=C2)C(=O)N
How it was run: as §1

[4] = compound: CC1=NC(=CC=C1)C2=C(N=C(N2)C(C)(C)C)C3=CC4=NC=CN=C4C=C3
How it was run: as §1

Nexturastat A = compound: CCCCN(Cc1ccc(C(=O)NO)cc1)C(=O)Nc1ccccc1 [Nexturastat A]
How it was run: as §1

vemurafenib = compound: CCCS(=O)(=O)Nc1ccc(F)c(C(=O)c2c[nH]c3ncc(-c4ccc(Cl)cc4)cc23)c1F [vemurafenib]
How it was run: as §1

[5] = compound: CCCS(=O)(=O)Nc1ccc(F)c(C(=O)c2c[nH]c3ncc(Cl)cc23)c1F
How it was run: as §1

[6] = compound: CCCc1cc(C)[nH]c(=O)c1CNC(=O)c1cc(-c2ccnc(N3CCN(C)CC3)c2)cc2c1cnn2C(C)C
How it was run: as §1

givinostat = compound: CCN(CC)Cc1ccc2cc(COC(=O)Nc3ccc(C(=O)NO)cc3)ccc2c1 [givinostat]
How it was run: as §1

barasertib = compound: CCN(CCCOc1ccc2c(Nc3cc(CC(=O)Nc4cccc(F)c4)[nH]n3)ncnc2c1)CCOP(=O)(O)O [barasertib]
How it was run: as §1

Sequence of UniProt P84103 (P84103 whole entry, looked up): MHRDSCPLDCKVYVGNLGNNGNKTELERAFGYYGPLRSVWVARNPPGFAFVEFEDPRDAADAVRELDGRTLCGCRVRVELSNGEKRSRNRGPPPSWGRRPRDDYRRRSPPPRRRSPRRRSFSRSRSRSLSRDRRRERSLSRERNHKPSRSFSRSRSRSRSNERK
Sequence of UniProt Q9ULP9 (Q9ULP9 whole entry, looked up): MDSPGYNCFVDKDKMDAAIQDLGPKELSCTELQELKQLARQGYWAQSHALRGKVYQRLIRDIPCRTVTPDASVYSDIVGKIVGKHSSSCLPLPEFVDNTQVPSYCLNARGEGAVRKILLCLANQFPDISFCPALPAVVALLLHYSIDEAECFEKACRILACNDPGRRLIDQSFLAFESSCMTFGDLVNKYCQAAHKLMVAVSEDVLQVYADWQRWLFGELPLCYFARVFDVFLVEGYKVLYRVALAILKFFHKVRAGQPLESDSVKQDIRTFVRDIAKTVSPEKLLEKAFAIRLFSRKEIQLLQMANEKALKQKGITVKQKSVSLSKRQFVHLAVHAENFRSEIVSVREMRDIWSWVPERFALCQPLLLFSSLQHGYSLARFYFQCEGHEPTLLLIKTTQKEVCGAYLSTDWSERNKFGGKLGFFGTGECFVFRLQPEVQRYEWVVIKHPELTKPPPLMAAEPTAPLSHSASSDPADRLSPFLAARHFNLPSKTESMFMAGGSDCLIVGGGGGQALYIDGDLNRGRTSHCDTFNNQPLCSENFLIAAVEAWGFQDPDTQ
Sequence of UniProt Q92609 (Q92609 whole entry, looked up): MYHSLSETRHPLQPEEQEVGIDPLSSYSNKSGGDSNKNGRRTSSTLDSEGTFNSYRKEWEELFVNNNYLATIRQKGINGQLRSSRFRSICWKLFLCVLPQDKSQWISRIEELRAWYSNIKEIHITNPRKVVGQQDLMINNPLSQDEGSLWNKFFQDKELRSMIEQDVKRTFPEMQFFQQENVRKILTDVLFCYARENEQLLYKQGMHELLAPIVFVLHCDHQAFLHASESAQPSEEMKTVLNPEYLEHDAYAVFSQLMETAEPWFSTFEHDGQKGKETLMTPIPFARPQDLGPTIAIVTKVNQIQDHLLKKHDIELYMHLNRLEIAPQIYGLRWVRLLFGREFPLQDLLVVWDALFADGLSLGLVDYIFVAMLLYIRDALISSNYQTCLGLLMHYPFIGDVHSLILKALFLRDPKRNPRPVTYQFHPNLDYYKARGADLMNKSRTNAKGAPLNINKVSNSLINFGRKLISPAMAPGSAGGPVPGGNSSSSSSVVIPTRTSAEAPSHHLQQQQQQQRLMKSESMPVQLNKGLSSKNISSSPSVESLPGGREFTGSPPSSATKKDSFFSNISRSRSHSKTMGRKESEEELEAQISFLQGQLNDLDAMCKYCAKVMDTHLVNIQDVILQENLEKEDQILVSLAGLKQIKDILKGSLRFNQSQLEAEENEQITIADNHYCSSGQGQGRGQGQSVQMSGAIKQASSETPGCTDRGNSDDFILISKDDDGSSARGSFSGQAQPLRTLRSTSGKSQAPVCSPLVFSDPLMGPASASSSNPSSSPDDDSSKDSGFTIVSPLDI
Sequence of UniProt Q9Y5L4 (Q9Y5L4 whole entry, looked up): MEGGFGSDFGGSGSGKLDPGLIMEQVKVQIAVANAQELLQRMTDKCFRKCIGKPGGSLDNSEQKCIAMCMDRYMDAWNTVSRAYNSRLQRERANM
Sequence of UniProt Q02447 (Q02447 whole entry, looked up): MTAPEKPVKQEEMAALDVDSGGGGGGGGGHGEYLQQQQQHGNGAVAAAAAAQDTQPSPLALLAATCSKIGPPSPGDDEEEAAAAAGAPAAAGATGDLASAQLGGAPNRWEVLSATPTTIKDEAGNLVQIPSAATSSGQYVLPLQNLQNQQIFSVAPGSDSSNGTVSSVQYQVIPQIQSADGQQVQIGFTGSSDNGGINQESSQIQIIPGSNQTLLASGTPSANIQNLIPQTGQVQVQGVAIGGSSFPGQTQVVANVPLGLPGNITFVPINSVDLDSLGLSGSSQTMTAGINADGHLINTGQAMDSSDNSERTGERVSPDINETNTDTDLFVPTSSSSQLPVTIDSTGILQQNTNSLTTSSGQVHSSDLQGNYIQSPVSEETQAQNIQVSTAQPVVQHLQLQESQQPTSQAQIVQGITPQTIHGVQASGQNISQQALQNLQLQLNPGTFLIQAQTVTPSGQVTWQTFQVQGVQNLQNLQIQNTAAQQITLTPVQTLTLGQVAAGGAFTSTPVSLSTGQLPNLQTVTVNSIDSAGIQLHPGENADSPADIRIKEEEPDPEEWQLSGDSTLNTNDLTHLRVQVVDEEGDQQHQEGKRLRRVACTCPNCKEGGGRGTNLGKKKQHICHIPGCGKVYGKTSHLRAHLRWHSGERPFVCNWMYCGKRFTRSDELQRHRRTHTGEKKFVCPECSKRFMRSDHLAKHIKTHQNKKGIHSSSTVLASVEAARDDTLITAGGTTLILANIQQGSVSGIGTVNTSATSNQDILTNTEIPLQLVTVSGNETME
Sequence of UniProt Q8NEW0 (Q8NEW0 whole entry, looked up): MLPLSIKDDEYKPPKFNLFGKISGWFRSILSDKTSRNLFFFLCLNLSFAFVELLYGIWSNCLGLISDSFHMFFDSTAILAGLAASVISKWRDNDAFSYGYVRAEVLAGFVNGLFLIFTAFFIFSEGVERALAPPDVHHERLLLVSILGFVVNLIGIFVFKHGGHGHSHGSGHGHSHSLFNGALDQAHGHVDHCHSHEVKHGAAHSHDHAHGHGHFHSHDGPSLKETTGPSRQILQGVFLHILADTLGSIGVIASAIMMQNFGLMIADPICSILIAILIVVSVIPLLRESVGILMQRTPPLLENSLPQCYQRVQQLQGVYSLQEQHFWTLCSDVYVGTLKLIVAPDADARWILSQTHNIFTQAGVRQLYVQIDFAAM
Sequence of UniProt O76094 (O76094 whole entry, looked up): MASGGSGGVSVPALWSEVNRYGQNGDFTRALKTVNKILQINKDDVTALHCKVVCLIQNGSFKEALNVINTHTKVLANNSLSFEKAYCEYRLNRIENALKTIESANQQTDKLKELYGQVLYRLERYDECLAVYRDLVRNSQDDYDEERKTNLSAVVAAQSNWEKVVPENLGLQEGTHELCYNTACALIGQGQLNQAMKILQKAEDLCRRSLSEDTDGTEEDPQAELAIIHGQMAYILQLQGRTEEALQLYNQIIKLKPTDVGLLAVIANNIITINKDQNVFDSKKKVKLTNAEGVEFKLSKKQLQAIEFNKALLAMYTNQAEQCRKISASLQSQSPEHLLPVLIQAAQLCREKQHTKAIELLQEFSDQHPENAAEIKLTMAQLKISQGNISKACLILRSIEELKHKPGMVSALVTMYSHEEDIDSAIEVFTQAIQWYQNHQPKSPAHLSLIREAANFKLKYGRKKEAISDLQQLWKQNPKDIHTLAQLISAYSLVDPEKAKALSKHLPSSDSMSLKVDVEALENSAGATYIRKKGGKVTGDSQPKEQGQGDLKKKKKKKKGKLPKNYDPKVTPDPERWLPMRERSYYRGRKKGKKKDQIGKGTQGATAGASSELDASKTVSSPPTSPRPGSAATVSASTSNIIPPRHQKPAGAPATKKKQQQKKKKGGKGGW
Sequence of UniProt Q96CQ1 (Q96CQ1 whole entry, looked up): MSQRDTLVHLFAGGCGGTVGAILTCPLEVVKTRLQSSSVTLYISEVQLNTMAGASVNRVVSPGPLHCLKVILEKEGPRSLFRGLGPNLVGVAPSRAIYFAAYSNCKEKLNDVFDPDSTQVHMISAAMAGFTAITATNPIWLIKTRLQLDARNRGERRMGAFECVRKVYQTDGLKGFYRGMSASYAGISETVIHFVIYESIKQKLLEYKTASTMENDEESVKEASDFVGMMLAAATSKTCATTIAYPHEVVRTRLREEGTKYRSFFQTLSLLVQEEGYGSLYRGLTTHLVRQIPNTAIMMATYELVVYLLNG
Sequence of UniProt O43815 (O43815 whole entry, looked up): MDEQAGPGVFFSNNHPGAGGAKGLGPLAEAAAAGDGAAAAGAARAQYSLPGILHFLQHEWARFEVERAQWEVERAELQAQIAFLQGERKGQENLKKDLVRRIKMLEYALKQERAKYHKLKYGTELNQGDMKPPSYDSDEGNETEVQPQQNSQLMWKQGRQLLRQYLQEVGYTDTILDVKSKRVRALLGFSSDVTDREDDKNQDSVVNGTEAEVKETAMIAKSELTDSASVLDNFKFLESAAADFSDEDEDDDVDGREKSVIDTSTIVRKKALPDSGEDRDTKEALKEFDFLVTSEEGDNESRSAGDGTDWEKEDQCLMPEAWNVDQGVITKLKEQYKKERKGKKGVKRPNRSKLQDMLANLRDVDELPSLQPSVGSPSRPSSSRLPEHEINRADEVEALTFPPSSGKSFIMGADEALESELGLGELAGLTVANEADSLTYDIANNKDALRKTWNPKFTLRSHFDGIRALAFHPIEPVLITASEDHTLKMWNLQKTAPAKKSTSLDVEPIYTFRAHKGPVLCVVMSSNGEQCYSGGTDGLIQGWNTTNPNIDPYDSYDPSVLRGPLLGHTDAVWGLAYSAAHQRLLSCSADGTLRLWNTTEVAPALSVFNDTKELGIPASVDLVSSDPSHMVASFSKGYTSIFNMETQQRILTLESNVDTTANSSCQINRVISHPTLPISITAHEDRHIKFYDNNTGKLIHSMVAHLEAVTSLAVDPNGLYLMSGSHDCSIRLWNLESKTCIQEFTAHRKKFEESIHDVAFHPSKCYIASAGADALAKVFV
Sequence of UniProt O00193 (O00193 whole entry, looked up): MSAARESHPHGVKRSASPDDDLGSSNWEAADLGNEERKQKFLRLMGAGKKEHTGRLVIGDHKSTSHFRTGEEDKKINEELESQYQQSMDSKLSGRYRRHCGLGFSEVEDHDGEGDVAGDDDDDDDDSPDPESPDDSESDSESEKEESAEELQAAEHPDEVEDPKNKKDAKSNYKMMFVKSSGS
Sequence of UniProt P55061 (P55061 whole entry, looked up): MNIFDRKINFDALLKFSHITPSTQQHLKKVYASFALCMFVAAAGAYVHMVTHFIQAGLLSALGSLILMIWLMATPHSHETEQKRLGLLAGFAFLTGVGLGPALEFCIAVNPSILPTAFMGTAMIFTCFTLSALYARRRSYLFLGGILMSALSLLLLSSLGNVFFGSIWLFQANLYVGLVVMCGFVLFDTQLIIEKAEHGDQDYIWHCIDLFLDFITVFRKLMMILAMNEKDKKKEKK

Target | log2 fold change [1] | log2 fold change [2] | log2 fold change [3] | log2 fold change [4] | log2 fold change (Nexturastat A) | log2 fold change (vemurafenib) | log2 fold change [5] | log2 fold change [6] | log2 fold change (givinostat) | log2 fold change (barasertib)
STOM (UniProt P27105) | -0.035 | 0.025 | -0.041 | -0.002 | 0.007 | 0.01 | -0.053 | -0.092 | 0.005 | -0.017
SP1 (UniProt P08047) | 0.023 | -0.068 | -0.067 | -0.033 | 0.034 | -0.017 | -0.069 | -0.018 | -0.114 | 0.011
TBC1D10B (UniProt Q4KMP7) | -0.019 | 0.015 | 0.025 | 0 | -0.051 | 0.004 | 0.048 | 0.014 | 0.018 | 0.01
TIMM13 (UniProt Q9Y5L4) | 0.086 | -0.048 | 0.03 | 0.143 | -0.19 | 0.072 | 0.015 | 0.085 | 0.089 | -0.035
ST3GAL2 (UniProt Q16842) | 0.064 | -0.054 | -0.216 | 0.066 | -0.012 | -0.032 | -0.013 | 0.212 | 0.078 | 0.112
SLC25A4 (UniProt P12235) | 0.041 | 0.029 | 0.073 | 0.017 | -0.228 (active) | -0.028 | -0.02 | -0.032 | -0.049 | -0.009
SUN1 isoform 9 (UniProt O94901) | -0.164 | 0.047 | 0.029 | 0.04 | 0.11 | -0.21 | -0.005 | 0.037 | 0.078 | 
SPPL2B (UniProt Q8TCT7) | -0.097 | 0.004 | 0.089 | 0.041 | 0.029 | -0.05 | -0.018 | 0.021 | 0.048 | 0
TBC1D24 (UniProt Q9ULP9) | -0.018 | -0.012 | 0.005 | 0.006 | -0.024 | 0.019 | 0.046 | -0.033 | 0.005 | -0.019
SLC30A10 (UniProt Q6XR72) | 0.028 | -0.102 | 0.131 | 0.001 | -0.545 (active) | -0.031 | -0.073 | -0.086 | -0.002 | -0.025
SLC30A7 (UniProt Q8NEW0) | -0.03 | 0.003 | 0.03 | -0.072 | -0.108 | 0.072 | -0.019 | -0.148 | 0.081 | 0.032
STRN (UniProt O43815) | -0.019 | -0.046 | 0.019 | -0.024 | 0.001 | 0.073 | 0.035 | -0.038 | 0.002 | 0.045
THRAP3 (UniProt Q9Y2W1) | -0.008 | 0.004 | -0.056 | -0.035 | 0.109 | 0.063 | -0.01 | 0.197 | 0.093 | -0.099
TGFBI (UniProt Q15582) | -0.167 | 0.101 | 0.062 | 0.091 | -0.082 | 0.157 | -0.044 | -0.255 | -0.08 | 0.068
SLC27A1 (UniProt Q6PCB7) | -0.186 | 0.036 | -0.046 | 0.12 | -0.061 | -0.109 | -0.008 | -0.01 | 0.049 | 0.043
SRSF3 (UniProt P84103) | -0.019 | 0.047 | -0.208 | -0.103 | 0.124 | -0.064 | -0.173 | 0.047 | -0.029 | -0.093
SP100 isoform 4 (UniProt P23497) | 0.02 | -0.004 | 0.072 | -0.008 | -0.119 | -0.019 | 0.159 | 0 | -0.005 | 0.003
TAOK3 (UniProt Q9H2K8) | 0.028 | -0.031 | 0.078 | 0.059 | -0.054 | 0.092 | 0.115 | 0 | -0.019 | 0.027
SMAP (UniProt O00193) | -0.018 | -0.002 | -0.03 | 0.062 | -0.059 | -0.006 | 0.001 | -0.107 | -0.02 | 0.008
TBC1D5 isoform 2 (UniProt Q92609) | -0.051 | -0.048 | -0.013 | 0.018 | 0.01 | 0.048 | 0.112 | -0.033 | 0.049 | 0.022
TMBIM6 isoform 2 (UniProt P55061) | -0.05 | 0.045 | 0.04 | -0.016 | -0.005 | -0.121 | 0.048 | 0.619 | 0.072 | 0.019
TBCD (UniProt Q9BTW9) | 0.016 | 0.003 | 0.025 | 0.052 | -0.051 | 0.005 | 0.02 | -0.007 | 0.012 | 0.019
SMAD9 (UniProt O15198) | -0.012 | 0.029 | 0.005 | 0.028 | 0.04 | 0.122 | 0.104 | -0.032 | 0.108 | 0.054
SLC25A36 (UniProt Q96CQ1) | 0.044 | 0.008 | -0.172 | -0.048 | 0.016 | -0.297 (active) | 0.016 | -0.067 | 0.115 | -0.011
TEX264 (UniProt Q9Y6I9) | 0.053 | -0.016 | -0.008 | 0.013 | 0.023 | -0.002 | -0.049 | 0.014 | 0.317 | 0.032
TIMM29 (UniProt Q9BSF4) | -0.007 | -0.015 | -0.023 | -0.102 | -0.037 | -0.031 | 0.033 | 0 | 0.014 | 0.004
SNW1 (UniProt Q13573) | -0.035 | 0.041 | -0.017 | 0 | 0.074 | -0.04 | -0.017 | -0.045 | -0.041 | -0.02
SRP72 (UniProt O76094) | 0.024 | -0.01 | 0.034 | -0.009 | 0.171 | 0.037 | 0.09 | 0.046 | 0.143 | 0.078
TFR2 (UniProt Q9UP52) | 0.012 | -0.018 | -0.012 | -0.036 | -0.031 | -0.018 | -0.003 | -0.029 | -0.083 | 0.01
SP3 (UniProt Q02447) | -0.008 | -0.126 | -0.041 | -0.058 | -0.003 | -0.038 | 0.012 | -0.052 | -0.219 | 0.011
